Measurements published in PubChem BioAssay AID1159580 (chemical genetic matrix, 2015).
The campaign covered roughly 5,500 compounds. About 2,000 (36%) were called active. Not shown: some 18% with an inconclusive outcome. Rule as the data show it: active = normalized growth mostly below about 0.91 (no sharp cut-off); inconclusive = no clear call, values can overlap the other calls; inactive = mostly above about 0.92. The list shows a part of the results.

Experiment: chemical genetic growth profiling, strain panel (AID 1159580);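 also: tested at 20 µM; growth read once vehicle control cultures reached saturation at 30 °C; 1 = growth at the plate median or of vehicle wells; lower values mean less growth of the strain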
Conditions: growth OD

Measured: normalized growth

CCOC(=O)NNc1nncc2ccccc12
inactive: S. cerevisiae deletion strains, locus YJR066W, strain TOR1, hits give low values 0.978 | S. cerevisiae deletion strains, locus YJR075W, strain HOC1, hits give low values 0.997 | S. cerevisiae deletion strains, locus YKL009W, strain mrt4, hits give low values 0.986 | S. cerevisiae deletion strains, locus YKL068W, hits give low values 0.984 | S. cerevisiae deletion strains, locus YKL085W, strain MDH1 (second series), hits give low values 0.992 | S. cerevisiae deletion strains, locus YKL085W, strain MDH1, hits give low values 0.992 | S. cerevisiae deletion strains, locus YKL160W, strain elf1, hits give low values 1.02 | S. cerevisiae deletion strains, locus YKL190W, strain CNB1, hits give low values 0.998 | S. cerevisiae deletion strains, locus YKR001C, strain vps1, hits give low values 0.983 | S. cerevisiae deletion strains, locus YKR026C, strain gcn3, hits give low values 1.02 | S. cerevisiae deletion strains, locus YKR091W, strain srl3, hits give low values 1 | S. cerevisiae deletion strains, locus YLL001W, strain dnm1, hits give low values 0.986 | S. cerevisiae deletion strains, locus YLL026W, hits give low values 1 | S. cerevisiae deletion strains, locus YLL041C, strain sdh2, hits give low values 1.01 | S. cerevisiae deletion strains, locus YLR027C, strain aat2, hits give low values 1 | S. cerevisiae deletion strains, locus YLR039C, strain RIC1, hits give low values 1.03 | S. cerevisiae deletion strains, locus YLR058C, strain SHM2, hits give low values 0.992 | S. cerevisiae deletion strains, locus YLR102C, strain apc9, hits give low values 0.979 | S. cerevisiae deletion strains, locus YLR113W, strain HOG1, hits give low values 0.967 | S. cerevisiae deletion strains, locus YLR221C, strain rsa3, hits give low values 0.976 | S. cerevisiae deletion strains, locus YLR258W, strain gsy2, hits give low values 1.04 | S. cerevisiae deletion strains, locus YLR262C, strain YPT6 (second series), hits give low values 1.01 | S. cerevisiae deletion strains, locus YLR262C, strain YPT6, hits give low values 1.02 | S. cerevisiae deletion strains, locus YLR268W, strain sec22, hits give low values 0.968 | S. cerevisiae deletion strains, locus YLR320W, strain mms22, hits give low values 0.92 | S. cerevisiae deletion strains, locus YLR330W, strain CHS5, hits give low values 0.992 | S. cerevisiae deletion strains, locus YLR342W, strain FKS1 (second series), hits give low values 0.973 | S. cerevisiae deletion strains, locus YLR342W, strain FKS1, hits give low values 1.03 | S. cerevisiae deletion strains, locus YLR357W, strain rsc2, hits give low values 1.06 | S. cerevisiae deletion strains, locus YLR370C, strain arc18, hits give low values 1.02 | S. cerevisiae deletion strains, locus YLR371W, strain rom2, hits give low values 0.977 | S. cerevisiae deletion strains, locus YLR384C, strain iki3, hits give low values 0.989 | S. cerevisiae deletion strains, locus YLR418C, strain cdc73, hits give low values 0.957 | S. cerevisiae deletion strains, locus YML016C, strain PPZ1, hits give low values 0.991 | S. cerevisiae deletion strains, locus YML032C, strain rad52, hits give low values 0.97 | S. cerevisiae deletion strains, locus YML120C, strain ndi1, hits give low values 0.992 | S. cerevisiae deletion strains, locus YML124C, strain tub3, hits give low values 0.983 | S. cerevisiae deletion strains, locus YMR058W, strain fet3, hits give low values 1.01 | S. cerevisiae deletion strains, locus YMR078C, strain ctf18, hits give low values 0.983 | S. cerevisiae deletion strains, locus YMR125W, strain sto1, hits give low values 1.03 | S. cerevisiae deletion strains, locus YMR129W, hits give low values 0.988 | S. cerevisiae deletion strains, locus YMR205C, strain PFK2, hits give low values 0.993 | S. cerevisiae deletion strains, locus YMR223W, strain ubp8, hits give low values 0.972 | S. cerevisiae deletion strains, locus YMR231W, strain pep5, hits give low values 0.997 | S. cerevisiae deletion strains, locus YMR307W, strain GAS1, hits give low values 0.972 | S. cerevisiae deletion strains, locus YNL067W, strain RPL9B, hits give low values 1.01 | S. cerevisiae deletion strains, locus YNL071W, strain lat1, hits give low values 1.01 | S. cerevisiae deletion strains, locus YNL128W, strain TEP1, hits give low values 0.967 | S. cerevisiae deletion strains, locus YNL183C, strain NPR1, hits give low values 0.934 | S. cerevisiae deletion strains, locus YNL209W, strain ssb2, hits give low values 1.01 | S. cerevisiae deletion strains, locus YNL233W, strain BNI4, hits give low values 0.998 | S. cerevisiae deletion strains, locus YNL248C, strain rpa49, hits give low values 1.06 | S. cerevisiae deletion strains, locus YNL250W, strain rad50, hits give low values 0.995 | S. cerevisiae deletion strains, locus YNL271C, strain bni1, hits give low values 0.973 | S. cerevisiae deletion strains, locus YNL298W, strain CLA4, hits give low values 0.985 | S. cerevisiae deletion strains, locus YNL307C, strain MCK1, hits give low values 0.977 | S. cerevisiae deletion strains, locus YNL322C, strain KRE1 (second series), hits give low values 1.05 | S. cerevisiae deletion strains, locus YNL322C, strain KRE1, hits give low values 0.998 | S. cerevisiae deletion strains, locus YNR049C, strain mso1, hits give low values 1 | S. cerevisiae deletion strains, locus YNR052C, strain pop2, hits give low values 0.966 | S. cerevisiae deletion strains, locus YOL006C, strain TOP1, hits give low values 1.02 | S. cerevisiae deletion strains, locus YOL012C, strain htz1 1.25 | S. cerevisiae deletion strains, locus YOL147C, strain pex11, hits give low values 0.98 | S. cerevisiae deletion strains, locus YOR001W, strain rrp6, hits give low values 0.97 | S. cerevisiae deletion strains, locus YOR061W, strain CKA2, hits give low values 0.986 | S. cerevisiae deletion strains, locus YOR069W, strain VPS5, hits give low values 0.986 | S. cerevisiae deletion strains, locus YOR070C, strain gyp1, hits give low values 1.01 | S. cerevisiae deletion strains, locus YOR080W, strain dia2, hits give low values 1.02 | S. cerevisiae deletion strains, locus YOR083W, strain WHI5, hits give low values 0.99 | S. cerevisiae deletion strains, locus YOR106W, strain vam3, hits give low values 1.05 | S. cerevisiae deletion strains, locus YOR136W, strain idh2, hits give low values 0.981 | S. cerevisiae deletion strains, locus YOR144C, strain elg1, hits give low values 0.983 | S. cerevisiae deletion strains, locus YOR184W, strain ser1, hits give low values 0.98 | S. cerevisiae deletion strains, locus YOR231W, strain MKK1, hits give low values 0.952 | S. cerevisiae deletion strains, locus YOR265W, strain rbl2, hits give low values 0.992 | S. cerevisiae deletion strains, locus YOR270C, strain vph1, hits give low values 1.06 | S. cerevisiae deletion strains, locus YOR290C, strain snf2, hits give low values 1.05 | S. cerevisiae deletion strains, locus YOR316C, strain cot1, hits give low values 0.976 | S. cerevisiae deletion strains, locus YPL051W, strain arl3, hits give low values 1.02 | S. cerevisiae deletion strains, locus YPL055C, strain LGE1, hits give low values 1.04 | S. cerevisiae deletion strains, locus YPL078C, strain atp4, hits give low values 1.07 | S. cerevisiae deletion strains, locus YPL106C, strain sse1, hits give low values 1.04 | S. cerevisiae deletion strains, locus YPL240C, strain hsp82, hits give low values 1.01 | S. cerevisiae deletion strains, locus YPL241C, strain CIN2, hits give low values 0.993 | S. cerevisiae deletion strains, locus YPL256C, strain CLN2, hits give low values 0.955 | S. cerevisiae deletion strains, locus YPR119W, strain clb2, hits give low values 0.975 | S. cerevisiae deletion strains, locus YPR141C, strain kar3, hits give low values 0.973 | S. cerevisiae deletion strains, locus YPR163C, strain tif3, hits give low values 0.969 | S. cerevisiae deletion strains, locus YPR167C, strain met16, hits give low values 0.975 | S. cerevisiae deletion strains, strain wtn01, hits give low values 1.01 | S. cerevisiae strains, strain wild type, hits give low values 1
